Where a chain is given by its changes, count along the chain named.
Assays:
Test in all cases: PBM; 200 nM protein, PBS
Conditions in all cases: dsDNA, one strand shown
VENTX [1] = target: T1, VENTX (Homo sapiens, UniProt O95231 78-163, R121Q)
T1 sequence: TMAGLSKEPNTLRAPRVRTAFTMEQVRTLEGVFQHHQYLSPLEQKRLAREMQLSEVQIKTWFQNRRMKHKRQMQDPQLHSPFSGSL

HOXA4 [2] = target: HOXA4 (Homo sapiens, UniProt Q00056 201-287, W262R)
HOXA7 [3] = target: HOXA7 (Homo sapiens, UniProt P31268 116-202)
ALX4 = ALX4 (Homo sapiens, UniProt Q9H161 200-286)
ALX4, sequence (Q9H161 200-286): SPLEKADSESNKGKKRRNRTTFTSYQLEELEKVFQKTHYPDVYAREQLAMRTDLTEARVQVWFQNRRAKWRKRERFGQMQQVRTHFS

PRRX1 [4] = target: PRRX1 (Homo sapiens, UniProt P54821 80-166, F113S)
PRRX1 (Homo sapiens, UniProt P54821 80-166, F113S), sequence (P54821 80-166 F113S): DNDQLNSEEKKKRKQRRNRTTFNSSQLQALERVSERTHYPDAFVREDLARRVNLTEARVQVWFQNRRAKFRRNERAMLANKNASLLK

VENTX [5] = target: T2, VENTX (Homo sapiens, UniProt O95231 78-163, Y115F)
T2 sequence: T1 sequence with Y38F, Q44R

HOXB6 = HOXB6 (Homo sapiens, UniProt P17509 132-218, K202E)
HOXB6, sequence (P17509 132-218 K202E): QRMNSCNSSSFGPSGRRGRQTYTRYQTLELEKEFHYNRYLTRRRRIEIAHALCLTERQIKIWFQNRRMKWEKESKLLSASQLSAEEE

HOXA2 [6] = target: HOXA2 (Homo sapiens, UniProt O43364 129-215, R185T)
HOXA2 (Homo sapiens, UniProt O43364 129-215, R185T), sequence (O43364 129-215 R185T): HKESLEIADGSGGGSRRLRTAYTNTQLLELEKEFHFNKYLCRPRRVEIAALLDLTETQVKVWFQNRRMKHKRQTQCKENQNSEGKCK

HOXA4 [7] = target: HOXA4 (Homo sapiens, UniProt Q00056 201-287, R217L)
HOXA4 (Homo sapiens, UniProt Q00056 201-287, R217L), sequence (Q00056 201-287 R217L): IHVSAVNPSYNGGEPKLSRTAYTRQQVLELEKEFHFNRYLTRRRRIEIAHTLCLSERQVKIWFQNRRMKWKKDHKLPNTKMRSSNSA

HOXB4 = HOXB4 (Homo sapiens, UniProt P17483 148-234, V174I)
HOXB4, sequence (P17483 148-234 V174I): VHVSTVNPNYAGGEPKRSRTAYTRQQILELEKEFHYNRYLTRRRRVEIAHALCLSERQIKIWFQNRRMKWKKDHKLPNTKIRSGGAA

PAX4 = target: T3, PAX4 (Homo sapiens, UniProt O43316 9-242, R200Q)
T3 sequence: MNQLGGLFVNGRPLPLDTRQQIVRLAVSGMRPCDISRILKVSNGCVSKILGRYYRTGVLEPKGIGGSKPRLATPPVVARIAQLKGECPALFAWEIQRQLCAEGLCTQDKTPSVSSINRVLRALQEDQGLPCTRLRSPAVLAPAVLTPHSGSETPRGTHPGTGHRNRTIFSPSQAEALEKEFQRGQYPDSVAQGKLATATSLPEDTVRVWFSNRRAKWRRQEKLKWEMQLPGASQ

HOXA2 [8] = target: HOXA2 (Homo sapiens, UniProt O43364 129-215, R185K)
HOXA2 (Homo sapiens, UniProt O43364 129-215, R185K), sequence (O43364 129-215 R185K): as the sequence (O43364 129-215 R185T) above, with T57K counted along it

HOXA4 [9] = target: HOXA4 (Homo sapiens, UniProt Q00056 201-287)
HOXA4 (Homo sapiens, UniProt Q00056 201-287), sequence (Q00056 201-287): as the sequence (Q00056 201-287 R217L) above, with L17R counted along it

MSX2 [10] = target: MSX2 (Homo sapiens, UniProt P35548 130-214)
MSX2 (Homo sapiens, UniProt P35548 130-214), sequence (P35548 130-214): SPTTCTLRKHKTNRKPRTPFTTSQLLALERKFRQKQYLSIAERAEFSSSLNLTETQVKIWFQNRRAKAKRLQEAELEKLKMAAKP

MSX2 [11] = target: MSX2 (Homo sapiens, UniProt P35548 130-214, F161Y)
MSX2 (Homo sapiens, UniProt P35548 130-214, F161Y), sequence (P35548 130-214 F161Y): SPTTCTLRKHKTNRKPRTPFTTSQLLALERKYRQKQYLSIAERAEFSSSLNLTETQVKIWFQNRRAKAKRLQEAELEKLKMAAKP

VAX1 [12] = target: VAX1 (Homo sapiens, UniProt Q5SQQ9 86-172, T142I)
VAX1 (Homo sapiens, UniProt Q5SQQ9 86-172, T142I), sequence (Q5SQQ9 86-172 T142I): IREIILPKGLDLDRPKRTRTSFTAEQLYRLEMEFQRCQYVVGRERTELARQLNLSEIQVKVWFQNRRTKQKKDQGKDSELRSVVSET

HOXA7 [13] = target: HOXA7 (Homo sapiens, UniProt P31268 116-202, W177C)
HOXA7 (Homo sapiens, UniProt P31268 116-202, W177C), sequence (P31268 116-202 W177C): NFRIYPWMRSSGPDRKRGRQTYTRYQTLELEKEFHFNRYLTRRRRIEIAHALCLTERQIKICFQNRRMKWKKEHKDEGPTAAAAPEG

HOXA4 [14] = target: HOXA4 (Homo sapiens, UniProt Q00056 201-287, W262F)
HOXA4 (Homo sapiens, UniProt Q00056 201-287, W262F), sequence (Q00056 201-287 W262F): as the sequence (Q00056 201-287 R217L) above, with L17R, W62F counted along it

PRRX1 [15] = target: PRRX1 (Homo sapiens, UniProt P54821 80-166)
PRRX1 (Homo sapiens, UniProt P54821 80-166), sequence (P54821 80-166): as the sequence (P54821 80-166 F113S) above, with S34F counted along it

VAX1 [16] = target: VAX1 (Homo sapiens, UniProt Q5SQQ9 86-172, K157R)
VAX1 (Homo sapiens, UniProt Q5SQQ9 86-172, K157R), sequence (Q5SQQ9 86-172 K157R): as the sequence (Q5SQQ9 86-172 T142I) above, with I57T, K72R counted along it

HOXA7 (Homo sapiens, UniProt P31268 116-202), sequence (P31268 116-202): as the sequence (P31268 116-202 W177C) above, with C62W counted along it
HOXA4 (Homo sapiens, UniProt Q00056 201-287, W262R), sequence (Q00056 201-287 W262R): as the sequence (Q00056 201-287 R217L) above, with L17R, W62R counted along it

Sequence: ATAATTAG
- binding signal (VENTX [1]): 12.4 upbm affinity estimate (log intensity, higher = more binding, comparable within an allelic series)
- binding signal (HOXA4 [2]): 10.9 upbm affinity estimate (log intensity, higher = more binding, comparable within an allelic series)
- binding signal (HOXA7 [3]): 11.8 upbm affinity estimate (log intensity, higher = more binding, comparable within an allelic series)
- binding signal (ALX4): 14.4 upbm affinity estimate (log intensity, higher = more binding, comparable within an allelic series)
- binding signal (PRRX1 [4]): 11.9 upbm affinity estimate (log intensity, higher = more binding, comparable within an allelic series)
- binding signal (VENTX [5]): 12.3 upbm affinity estimate (log intensity, higher = more binding, comparable within an allelic series)
- binding signal (HOXB6): 10.1 upbm affinity estimate (log intensity, higher = more binding, comparable within an allelic series)
- binding signal (HOXA2 [6]): 13.9 upbm affinity estimate (log intensity, higher = more binding, comparable within an allelic series)
- binding signal (HOXA4 [7]): 12.7 upbm affinity estimate (log intensity, higher = more binding, comparable within an allelic series)
- binding signal (HOXB4): 14.3 upbm affinity estimate (log intensity, higher = more binding, comparable within an allelic series)
- binding signal (PAX4): 12.6 upbm affinity estimate (log intensity, higher = more binding, comparable within an allelic series)
- binding signal (HOXA2 [8]): 13.8 upbm affinity estimate (log intensity, higher = more binding, comparable within an allelic series)
- binding signal (HOXA4 [9]): 14.2 upbm affinity estimate (log intensity, higher = more binding, comparable within an allelic series)
- binding signal (MSX2 [10]): 14.1 upbm affinity estimate (log intensity, higher = more binding, comparable within an allelic series)
- binding signal (MSX2 [11]): 13.7 upbm affinity estimate (log intensity, higher = more binding, comparable within an allelic series)
- binding signal (VAX1 [12]): 13.9 upbm affinity estimate (log intensity, higher = more binding, comparable within an allelic series)
- binding signal (HOXA7 [13]): 9.08 upbm affinity estimate (log intensity, higher = more binding, comparable within an allelic series)
- binding signal (HOXA4 [14]): 12.3 upbm affinity estimate (log intensity, higher = more binding, comparable within an allelic series)
- binding signal (PRRX1 [15]): 13.7 upbm affinity estimate (log intensity, higher = more binding, comparable within an allelic series)
- binding signal (VAX1 [16]): 13.9 upbm affinity estimate (log intensity, higher = more binding, comparable within an allelic series)

Sequence: AATTAGTC
- binding signal (HOXB4): 13 upbm affinity estimate (log intensity, higher = more binding, comparable within an allelic series)
- binding signal (PAX4): 12.1 upbm affinity estimate (log intensity, higher = more binding, comparable within an allelic series)
- binding signal (MSX2 [10]): 13.5 upbm affinity estimate (log intensity, higher = more binding, comparable within an allelic series)
- binding signal (MSX2 [11]): 13 upbm affinity estimate (log intensity, higher = more binding, comparable within an allelic series)
- binding signal (VAX1 [16]): 12.3 upbm affinity estimate (log intensity, higher = more binding, comparable within an allelic series)

Sequence: AATTAATC
- binding signal (VENTX [1]): 11.8 upbm affinity estimate (log intensity, higher = more binding, comparable within an allelic series)
- binding signal (HOXA4 [2]): 10.6 upbm affinity estimate (log intensity, higher = more binding, comparable within an allelic series)
- binding signal (HOXA7 [3]): 11.3 upbm affinity estimate (log intensity, higher = more binding, comparable within an allelic series)
- binding signal (ALX4): 13.9 upbm affinity estimate (log intensity, higher = more binding, comparable within an allelic series)
- binding signal (PRRX1 [4]): 11.3 upbm affinity estimate (log intensity, higher = more binding, comparable within an allelic series)
- binding signal (VENTX [5]): 11.5 upbm affinity estimate (log intensity, higher = more binding, comparable within an allelic series)
- binding signal (HOXB6): 10 upbm affinity estimate (log intensity, higher = more binding, comparable within an allelic series)
- binding signal (HOXA2 [6]): 12.6 upbm affinity estimate (log intensity, higher = more binding, comparable within an allelic series)
- binding signal (HOXA4 [7]): 12.3 upbm affinity estimate (log intensity, higher = more binding, comparable within an allelic series)
- binding signal (HOXB4): 13.9 upbm affinity estimate (log intensity, higher = more binding, comparable within an allelic series)
- binding signal (PAX4): 12.2 upbm affinity estimate (log intensity, higher = more binding, comparable within an allelic series)
- binding signal (HOXA4 [9]): 13.9 upbm affinity estimate (log intensity, higher = more binding, comparable within an allelic series)
- binding signal (MSX2 [10]): 13.3 upbm affinity estimate (log intensity, higher = more binding, comparable within an allelic series)
- binding signal (MSX2 [11]): 13 upbm affinity estimate (log intensity, higher = more binding, comparable within an allelic series)
- binding signal (HOXA7 [13]): 8.73 upbm affinity estimate (log intensity, higher = more binding, comparable within an allelic series)
- binding signal (HOXA4 [14]): 11.3 upbm affinity estimate (log intensity, higher = more binding, comparable within an allelic series)
- binding signal (PRRX1 [15]): 13.3 upbm affinity estimate (log intensity, higher = more binding, comparable within an allelic series)

Sequence: CCCTACGG
- binding signal (VENTX [1]): 8.13 upbm affinity estimate (log intensity, higher = more binding, comparable within an allelic series)
- binding signal (HOXA4 [2]): 9.76 upbm affinity estimate (log intensity, higher = more binding, comparable within an allelic series)
- binding signal (VENTX [5]): 8.13 upbm affinity estimate (log intensity, higher = more binding, comparable within an allelic series)
- binding signal (HOXA4 [7]): 9.8 upbm affinity estimate (log intensity, higher = more binding, comparable within an allelic series)
- binding signal (HOXB4): 7.93 upbm affinity estimate (log intensity, higher = more binding, comparable within an allelic series)
- binding signal (HOXA4 [9]): 9.86 upbm affinity estimate (log intensity, higher = more binding, comparable within an allelic series)
- binding signal (HOXA4 [14]): 9.84 upbm affinity estimate (log intensity, higher = more binding, comparable within an allelic series)

Sequence: GTAATTGA
- binding signal (HOXA4 [2]): 10.4 upbm affinity estimate (log intensity, higher = more binding, comparable within an allelic series)
- binding signal (HOXA7 [3]): 11.2 upbm affinity estimate (log intensity, higher = more binding, comparable within an allelic series)
- binding signal (ALX4): 13.8 upbm affinity estimate (log intensity, higher = more binding, comparable within an allelic series)
- binding signal (PRRX1 [4]): 11 upbm affinity estimate (log intensity, higher = more binding, comparable within an allelic series)
- binding signal (HOXA2 [6]): 12.5 upbm affinity estimate (log intensity, higher = more binding, comparable within an allelic series)
- binding signal (HOXA4 [7]): 12 upbm affinity estimate (log intensity, higher = more binding, comparable within an allelic series)
- binding signal (HOXB4): 13.8 upbm affinity estimate (log intensity, higher = more binding, comparable within an allelic series)
- binding signal (HOXA2 [8]): 12.9 upbm affinity estimate (log intensity, higher = more binding, comparable within an allelic series)
- binding signal (HOXA4 [9]): 13.5 upbm affinity estimate (log intensity, higher = more binding, comparable within an allelic series)
- binding signal (MSX2 [10]): 13.7 upbm affinity estimate (log intensity, higher = more binding, comparable within an allelic series)
- binding signal (MSX2 [11]): 13.4 upbm affinity estimate (log intensity, higher = more binding, comparable within an allelic series)
- binding signal (VAX1 [12]): 12.4 upbm affinity estimate (log intensity, higher = more binding, comparable within an allelic series)
- binding signal (HOXA7 [13]): 8.88 upbm affinity estimate (log intensity, higher = more binding, comparable within an allelic series)
- binding signal (HOXA4 [14]): 11.2 upbm affinity estimate (log intensity, higher = more binding, comparable within an allelic series)
- binding signal (PRRX1 [15]): 13.3 upbm affinity estimate (log intensity, higher = more binding, comparable within an allelic series)
- binding signal (VAX1 [16]): 12.6 upbm affinity estimate (log intensity, higher = more binding, comparable within an allelic series)

Sequence: CCCCGGCG
- binding signal (HOXA4 [2]): 9.68 upbm affinity estimate (log intensity, higher = more binding, comparable within an allelic series)
- binding signal (HOXB6): 9.01 upbm affinity estimate (log intensity, higher = more binding, comparable within an allelic series)
- binding signal (HOXA4 [7]): 9.73 upbm affinity estimate (log intensity, higher = more binding, comparable within an allelic series)
- binding signal (HOXA4 [9]): 9.89 upbm affinity estimate (log intensity, higher = more binding, comparable within an allelic series)
- binding signal (HOXA4 [14]): 9.94 upbm affinity estimate (log intensity, higher = more binding, comparable within an allelic series)

Source: publication PMC11006913
